# NPSR antagonist: antagonists of human neuropeptide S receptor cAMP signaling; 220,000 tested, 1% active; Potency, µM (highest dose often 38.3 µM), for the others: top-dose activity change, negative = inhibition, usual class: inhibitors; CHO-NPSR cells, cAMP TR-FRET, antagonist mode; also: nearly all actives have a fitted effect of over 50% in size
# Tau FP inhib: inhibitors of human tau fibril formation; K18 P301L tau heparin fibrillization, Alexa594 FP, 6 h; Potency, µM (series often up to 57.7 µM), inactives show at the highest dose activity, negative = inhibition, hits mostly inhibitors; 280,000 tested, 0.39% active; also: nearly all actives have a fitted effect of over 55% in size
# Target sequence (P10636 561-689 P618L limits assumed): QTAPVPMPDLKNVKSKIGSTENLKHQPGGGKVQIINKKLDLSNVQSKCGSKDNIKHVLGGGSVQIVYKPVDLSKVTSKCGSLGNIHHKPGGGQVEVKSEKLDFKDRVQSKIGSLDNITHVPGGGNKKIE
#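 Recombinant K18 P301L […], labeled with Alexa 594 at 0.24 uM over 15 uM unlabeled; heparin inducer 20 uM final; 37 C, 6 hr; FP endpoint.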
# Tau ThT inhib: inhibitors of human tau fibril formation, thioflavin T binding; P10636; Potency, µM (top dose mostly 57.4 µM), without a hit: top-dose activity, negative = inhibition, most hits filed as inhibitors; 270,000 tested, 2.1% active; recombinant tau K18 P301L, heparin-induced fibrillization, ThT fluorescence; also: nearly all actives have a fitted effect of over 55% in size
#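 Using a mix of unlabeled (15 uM) and Alexa 594-labeled (0.24 uM) tau K18 P301L, heparin-triggered fibrillization over 6 hr at 37 C was scored by ThT fluorescence.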
# ALDH1A1 inh: blocks purified human ALDH1A1 activity; Purified ALDH1A1, NADH fluorescence, propionaldehyde substrate; Potency, µM (top dose mostly 75.3 µM), for inactives: at the highest dose activity, negative = inhibition, hits mostly inhibitors; 220,000 tested, 7.3% active; AID 1030; active = well fitted inhibition curve with a large enough effect, not every such curve was filed as active; inconclusive = small, poorly fitted or top-dose-only effect, or another doubt; inactive = no such curve, though single readings can be large or run the other way;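 also: plate controls were no enzyme wells and a reference inhibitor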
# HPGD inh: inhibitors of human 15-hydroxyprostaglandin dehydrogenase (HPGD) | purified HPGD, NADH fluorescence kinetic, PGE2 substrate | Potency, µM, for inactives: at the top dose activity change, negative = inhibition, hits mostly inhibitors | 150,000 tested, 4.3% active | AID 894; active = well fitted inhibition curve with a large enough effect, not every such curve was filed as active; inconclusive = small, poorly fitted or top-dose-only effect, or another doubt; inactive = no such curve, though single readings can be large or run the other way
# Target sequence (P15428 whole entry, looked up): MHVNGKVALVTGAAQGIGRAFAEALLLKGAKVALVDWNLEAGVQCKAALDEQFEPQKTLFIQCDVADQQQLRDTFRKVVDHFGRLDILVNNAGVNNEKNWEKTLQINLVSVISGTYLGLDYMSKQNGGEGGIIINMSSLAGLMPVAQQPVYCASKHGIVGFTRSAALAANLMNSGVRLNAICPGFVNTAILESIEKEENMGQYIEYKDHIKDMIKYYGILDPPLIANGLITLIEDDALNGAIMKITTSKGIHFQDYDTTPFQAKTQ
#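 NADH formation kinetics: reaction with 30 uM PGE2 and 1 mM NAD+ (final), 20 nM enzyme, Tris-HCl pH 8 with Tween 20, after 15 min compound preincubation at room temperature. Fluorescence change, last versus first of five reads.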
# Tau fluor cs: counter-screen for tau fibril formation inhibitors; tau K18 P301L Alexa594 fluorescence, heparin fibrillization; Potency, µM (titrated, usually from 57.7 µM), without a hit: at the top dose activity change, negative = decrease; 280,000 tested, 0.93% active; also: nearly all actives have a fitted effect of over 55% in size
#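 Human tau K18 P301L (15 uM unlabeled, 0.24 uM Alexa 594-labeled) in 100 mM sodium acetate pH 7 with 20 uM heparin, 6 hr at 37 C. ThT 30 uM added, 1 hr ambient; Alexa 594 FP and total fluorescence read at 555/632 nm.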
# Numbers without * were called inactive; u = inconclusive; x = not tested or not shown; [ ] = remark or other dose. Only some compounds are listed: those with a hit (about 9.5% of all), similar ones and a draw of the others. Unless noted, calls follow the shape of the dose curve; as a rule, active = well fitted curve in the direction sought with a large enough effect; inconclusive = small, poorly fitted or top-dose-only effect, or another doubt; inactive = no such curve, though single readings can be large; an effect the other way counts as inactive or inconclusive. Unless noted, % is scaled to controls: 0 for no effect and ±100 for the full control effect; potency is read from the fitted curve at half-maximal effect.
SMILES,NPSR antagonist,Tau FP inhib,Tau ThT inhib,ALDH1A1 inh,HPGD inh,Tau fluor cs
COCCNC(=O)CCCN1C(=O)CCn2nc(-c3cccn3C)cc21,x,-3%,-3%,x,x,0%
COC(=O)CC1=NN(c2ccc(OC)cc2)C(=O)/C1=C\c1ccc(Cl)cc1,-33%,u,u,-11%,25µM*,u
O=C(CSc1nnc(-c2cccnc2)o1)OC1CCCCC1,-9%[46.1 µM],10%,-4%,10µM*,-14%,3%
CN1CCN(c2ccc(NC(=O)c3sc4ccccc4c3Cl)cc2)CC1,-11%,4%,5µM*,u,x,u
CC(=NC1CC1)c1c(-c2ccccc2)[nH]n(-c2nc3ccccc3s2)c1=O,u,-1%,u,-2%,-10%,-16%
COc1cc(/C=N/NC(=O)c2ccc(CN(C)S(=O)(=O)c3ccc(C)cc3)cc2)ccc1O,-19%,6%,u,6%,x,16µM*[quencher]
O=C1NN(c2ccccc2)C(=O)/C1=C\c1coc2ccc(O)cc2c1=O,-41%,-13%,14µM*,x,x,u
CCc1ccc(NC(=O)c2sc3nc(C)c(Cl)c(C)c3c2N)cc1,x,10%,u,x,x,-11%
Fc1ccc(-c2nn(-c3ccc(Cl)cc3)c3c2cnc2ccc(F)cc23)cc1,x,-4%,2%,x,x,1%
Cc1ccc(/C([O-])=C(/C(=S)NCc2ccco2)[n+]2ccccc2)cc1,-9%[46.1 µM],-5%,u,-7%,-11%,-18%
O=C(Nc1ccc(N2CCOCC2)c(Cl)c1)c1cccnc1,1%[46.1 µM],-1%,-15%,3%,-9%,-17%
COc1ccccc1N1CCN(S(=O)(=O)c2c(C)sc3ncn(CC(=O)N(C)c4ccc(Cl)cc4)c(=O)c23)CC1,x,1%,-6%,x,x,-19%
O=C(COc1ccccc1)N1CCN(c2ncnc3c2cnn3-c2ccccc2)CC1,-1%[46.1 µM],2%,-12%,7.1µM*,-12%,-1%
CC1CCN(CCNC(=O)C2CCCN(S(=O)(=O)c3cccc4nonc34)C2)CC1 (stereo unspecified),5%[46.1 µM],4%,-18%,-11%,-7%,-19%
CCC(=O)NC(=S)NNC(=O)c1ccc(OC)cc1,1%[46.1 µM],0%,-15%,40µM*,-29%,2%
Fc1ccccc1-c1ccc(/C=N/Nc2nc3ccccc3[nH]2)o1,-30%,9%,6.3µM*,-2%,-20%,14µM*[quencher]
Cc1ccc(Cn2c(-c3ccccc3)nc3ccccc32)cc1,x,-6%,-17%,x,x,-9%
NC(=S)NN=C1C2CC3CC(C2)CC1C3,-32%,-11%,-3%,25µM*,x,-1%
COC(=O)C1=C(C(=O)OC)[C@@H]2N(C)c3ccc(OC)cc3[C@@]23C[C@@H](C(=O)OC)N(C(C)=O)C3=N1,x,1%[11.6 µM],-2%[11.5 µM],3%[13.5 µM],-5%,-11%[11.6 µM]
N#CCC(=O)NNC(=S)Nc1ccccc1C(F)(F)F,1%,4%,-9%,18µM*,x,-5%
O=C(N/N=C/c1cccc(C(F)(F)F)c1)C1CCN(c2ncc(C(F)(F)F)cc2Cl)CC1,-8%[46.1 µM],0%,0%,32%,-10%,-1%
COC(=O)NNC(=O)CCCOc1ccc(Cl)cc1Cl,5%,-6%,8%,2%,-18%,6%
O=C(c1cc(C(F)(F)F)cc(C(F)(F)F)c1)N1CCC2(CCN(Cc3nccs3)CC2)CC1,x,x,x,15%,-1%,x
O=C(CNC(=O)c1ccc(Oc2ccccc2)cc1)OC1CCCCC1=O (stereo unspecified),-12%[46.1 µM],-1%,-14%,22µM*,-16%,-14%
COc1ccc(Cc2n[nH]c(=S)n2C)cc1Br,-13%,2%[2.34 µM],6%,-8%,x,6%[2.34 µM]
SMILES,NPSR antagonist,Tau FP inhib,Tau ThT inhib,ALDH1A1 inh,HPGD inh,Tau fluor cs
CC(Cl)C(=O)NN=C(c1ccccc1)c1ccccc1 (stereo unspecified),-11%,-2%,-1%,1µM*,x,-4%
CCCCCC(=O)NC(=S)Nc1ccccc1C(=O)OC,-27%[46.1 µM],4%,-9%,u,-10%,-9%
C[C@@H]1C=CCC(=O)OC[C@H](C)C(=O)OC[C@H]2O[C@H]1C=C[C@@H]2O,x,-15%[11.6 µM],-13%[11.5 µM],1%[13.5 µM],x,-19%[11.6 µM]
CCCCn1c(SC(C)C(=O)c2ccc(OC)cc2)nc2cc(S(N)(=O)=O)ccc21 (stereo unspecified),u,6%,-9%,-10%,-16%,-17%
Cc1nc(NS(=O)(=O)c2ccccc2)sc1NC(=O)OC(C)C,-5%[46.1 µM],5%,-17%,u,-18%,-4%
Cc1[nH]c2ccc(-c3n[nH]c(=S)n3-c3ccc(Br)cc3)cc2c1C,-44%,3%,-9%,13%,x,-20%
CC(C)c1ccc(N2C(=O)CC(Sc3ncn[nH]3)C2=O)cc1 (stereo unspecified),-8%[46.1 µM],-7%,-16%,0.13µM*,16µM*,-9%
O=C(NCCCCc1ccccc1)c1ccc(Br)o1,-12%,3%,1%,-2%,14µM*,1%
CC(C)C[C@@H](C=O)NC(=O)[C@H](CC(C)C)NC(=O)[C@H](CC(C)C)NC(=O)OCc1ccccc1,x,0%,-6%,14µM*,x,5%
CCN(CC)c1ccc(NC(=S)Nc2ccc(F)cc2)cc1,-11%,u,13µM*,11µM*,x,u
O=C1c2ccccc2C(=O)N1CCCCN(C(=O)c1cc([N+](=O)[O-])ccc1Cl)c1ccc(Cl)cc1,-22%,13%,-10%,5µM*,-15%,-25%
COc1ccc(NS(=O)(=O)c2ccc(N/N=C(\C)c3ccncc3)c([N+](=O)[O-])c2)cc1,-13%,-3%,2%,1%,6.3µM*,3%
Cn1cc(C(=O)NCc2cccs2)c(=O)c2cc(S(=O)(=O)N3CCCC3)ccc21,-8%,0%,-10%,4.5µM*,-8%,-18%
COc1ccc(C(CC(=O)Nc2ccccn2)N2Cc3ccccc3C2=O)cc1OC (stereo unspecified),x,-4%,-1%,x,x,-3%
CCCCC1(C)OC(=O)C(=Cc2ccc(SC)cc2)C(=O)O1 (stereo unspecified),31%,0%,-11%,u,x,-5%
CCCn1c(N)c(C(c2ccc(OC)cc2)N2CCN(c3ccccc3)CC2)c(=O)[nH]c1=O (stereo unspecified),-7%[46.1 µM],-1%,u,2.5µM*,-19%,2%
CCC(=O)Nc1cccc(NC(=S)NC(=O)c2cccc(C)c2)c1,3%,-11%,u,25µM*,-9%,-20%
Cc1ccc(S(=O)(=O)O[C@H]2CC(C(C)(C)C)CC[C@@H]2c2ccccc2)cc1 (stereo partly specified),x,x,x,0%[13.5 µM],-9%,x
CC(C)C[C@H](NC(=O)c1[nH]cnc1C(=O)N[C@@H](C)C(=O)OC(C)(C)C)C(=O)OCc1ccccc1,-37%,-18%,-4%,x,x,-26%
